Measurements from PubChem BioAssay AID504652 (National Center for Advancing Translational Sciences (NCATS), 2011).
Values joined by “and” are separate entries in the source; they are usually repeats but may differ in a detail not shown here. Equal values may be shown once. In all, about 360,000 compounds went through this assay and about 11,000 (3.1%) were called active. Cut-off read from the data, not from the text of the source: active = activity change below about -30%; inactive = the rest. For the sample, actives were picked, then their nearest neighbours and some compounds at random.

molecular target: D(1A) dopamine receptor (Homo sapiens) (UniProt P21728); assay: Antagonist of Human D 1 Dopamine Receptor: qHTS; conditions: HEK293 TREx D1 cells, calcium flux, dopamine EC80; at 10 µM; active compounds read low
Sequence (P21728 whole entry, looked up): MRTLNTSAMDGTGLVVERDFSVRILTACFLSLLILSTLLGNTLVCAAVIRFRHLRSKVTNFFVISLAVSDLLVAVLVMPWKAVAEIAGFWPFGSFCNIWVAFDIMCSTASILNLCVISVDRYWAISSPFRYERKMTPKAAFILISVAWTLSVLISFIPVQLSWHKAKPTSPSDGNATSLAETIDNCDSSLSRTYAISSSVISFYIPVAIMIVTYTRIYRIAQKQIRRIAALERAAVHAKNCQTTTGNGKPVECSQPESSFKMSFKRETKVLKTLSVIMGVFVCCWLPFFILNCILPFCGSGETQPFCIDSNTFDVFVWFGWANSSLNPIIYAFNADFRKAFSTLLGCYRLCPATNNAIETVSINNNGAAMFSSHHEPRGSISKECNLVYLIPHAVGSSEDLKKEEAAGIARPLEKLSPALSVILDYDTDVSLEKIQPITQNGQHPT
In short: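 After overnight tetracycline induction at 30 C, force-coupled D1 HEK293 cells took up a no-wash calcium dye at room temperature. Compounds were added and monitored 180 s, and the response to EC80 dopamine was then recorded.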
% is set by controls: 0 for no effect and ±100 for the full control effect.

Activity change, negative = inhibition, inactive:
COc1ccc(CS(=O)/C(Cl)=C(/Cl)C(=O)Nc2ccc(OC)nc2)cc1 (stereo not drawn) -16.1%, COc1ccc(-c2nc(CN3CCC(C(=O)NCCN(CC(C)C)CC(C)C)CC3)c(C)o2)cc1OC -3.04%, COc1ccc(OC)c(NC(=O)CSC2=Nc3ccccc3C3=NC(CC(=O)NCc4ccc(F)cc4)C(=O)N23)c1 (stereo not drawn) 2.28%, COc1ccc(Cl)cc1NC(=O)Cn1c(=O)c2ccccc2n2nncc12 3.48%, COc1cc(CNC(=O)c2cc3n(n2)CCCN(Cc2cccc(F)c2)C3=O)cc(OC)c1OC -15.1%, COc1ccccc1C(=O)NCCC(=O)NC(C)CCc1ccccc1 (stereo not drawn) -3.06%, COc1cccc(CNC(=O)c2ccc3c(c2)N(Cc2ccc(C(F)(F)F)cc2)C(=O)c2ccccc2S3)c1OC -2.43%, Fc1ccccc1Cn1cnc(NC(=S)NCCc2ccccc2)n1 0.584%, O=C(NCc1ccco1)c1nc2ncccn2n1 8.67%, Cc1ccc2[nH]c3c(=O)n(CC(=O)NC(C)C)ncc3c2c1 5.41%, COc1ccc(S(=O)(=O)NC(C)C(=O)N2CCCCCC2)cc1 (stereo not drawn) 6.5%, CCn1c(CSc2ncccn2)nnc1SCC(=O)N1c2ccccc2CC1C (stereo not drawn) -3.34%, O=C(CCc1nc(CN2CCN(S(=O)(=O)c3ccc(Br)cc3)CC2)no1)N1CCCCC1 -0.355%, COc1cc(-n2c(C)nc3cc(C(=O)NCc4ccco4)ccc32)cc(OC)c1OC -14.8%, COc1ccc(N2CCN(C3=NS(=O)(=O)C(c4cccc(Br)c4)=C3C)CC2)cc1 -8.66%, O=C(Cn1cc(SCc2ccccc2)c2ccccc21)N1CCCCC1 -7.17%, CC(=O)c1sc(N/N=C/c2ccc(C(C)C)cc2)nc1C -11%, O=S(=O)(c1ccc(Br)cc1)c1nnn2c1nc(N1CCOCC1)c1sccc12 0.25%, COCCNC(=O)c1ccc(S(=O)(=O)c2ccc(Cl)cc2)c(NC(C)=O)c1 -3.29%, Cc1cc(NS(=O)(=O)c2ccc3oc(=O)c4ncn(C)c4c3c2)ccc1Br -1.47%, COc1cc(CN(CC2CCCO2)C(=O)c2ccccc2F)cc(OC)c1OC (stereo not drawn) -5.27%, COc1ccc(OC)c(-c2nc(C(N)=O)c3c(n2)n(-c2ccc4c(c2)OCO4)c(=O)n3C)c1 -6.79%, CCOc1ccccc1CNC(=O)C1CCCN(S(=O)(=O)c2ccc3c(ccn3C)c2)C1 (stereo not drawn) -27.8%, Cc1ccc2[nH]cc(CCNC(=O)C3CCCCC3)c2c1 -23.8%, CCc1ccccc1NC(=O)c1ccc2c(c1)CCN2S(C)(=O)=O 6.15% and -13%, CC(C)c1ccc(C2CC(=O)N3CN(C4CCCCC4)CSC3=C2C#N)cc1 (stereo not drawn) -4.95%, COc1ccccc1CNC(=O)c1ccc(CS(=O)c2ccccc2Cl)o1 (stereo not drawn) -4.03%, CCOC(=O)c1ccc(NC(=O)C2CC(=O)N(c3ccc4c(c3)OCCO4)C2)cc1 (stereo not drawn) 6.91%, CN1CCN(C(=O)C2C3C=CC(C3)C2C(=O)O)CC1 (stereo not drawn) -15.3%, CC(=O)c1ccc(NC(=O)CSc2c(C(C)C)cnc3c2c(=O)n(C)c(=O)n3C)cc1 1.89%, c1ccc(-c2csc(N3CCc4ccccc4C3)n2)cc1 4.74%, Cc1sc(C2C(C#N)=C(N)N(c3cccc(Cl)c3)C3=C2C(=O)CCC3)cc1CN1CCOCC1 (stereo not drawn) -16.8%, CCOC(=O)CSC1=Nc2ccccc2C2=NC(CCC(=O)NCc3ccc(F)cc3)C(=O)N12 (stereo not drawn) 7.77%, COc1ccc(C(=O)c2c(C)oc3cc([N+](=O)[O-])c(O)c([N+](=O)[O-])c23)cc1 12.5%, CCOC(=O)c1c(CN2CCOCC2)n(-c2ccccc2)c2ccc(O)cc12 2.3%, Cc1ccc(CSc2nc3[nH]ncc3c(=O)[nH]2)cc1 -7.82%, CC(C)(C)c1ccc(C(=O)NCC(c2ccc(Cl)cc2)N2CCOCC2)cc1 (stereo not drawn) -13.3%, CCOC(=O)c1cnc(-n2nc(C)cc2C)nc1NNc1cc(C)nc(-c2ccccc2)n1 -5.98%, CCOc1cccc(OCCCOc2cccc3cccnc23)c1 7.73%, CCOC(=O)C1CCN(c2csc3ccc(C)cc3c2=O)CC1 6.24%, Cc1nc(N2CCOCC2)c2c(C(=O)NCc3cccc(Cl)c3)c(C)oc2n1 6.25%, COc1ccc([C@H]2CC(=O)C=C(/C=C/c3ccccc3)C2)cc1 3.37%, CCOC(=O)c1c(NC(=O)c2cc(CC)on2)sc(C(C)=O)c1C -23.3%, Cc1cc(C)cc(NC(=O)CSc2oc(-c3ccccc3)nc2S(=O)(=O)c2ccc(Cl)cc2)c1 -12.1%, Cc1c(C(=O)NCc2ccccc2Br)oc2ccc3c(c12)C(=O)CC(C)(C)O3 -29.9%

Activity change, negative = inhibition, active:
COc1ccc(Cl)cc1NC(=O)CCn1c(=O)c2cccn2c2ccccc21 -35%, COC(=O)c1ccc(C2C(Oc3ccccc3C)C(=O)N2CCc2ccc(OC)c(OC)c2)cc1 (stereo not drawn) -49.6%, COc1cc(NC(=O)c2cc([N+](=O)[O-])ccc2Br)ccc1NC(=O)c1ccco1 -45.2%, COc1ccc(-n2c(SCC(=O)NCc3ccco3)nnc2-c2c[nH]c3ccccc23)cc1 -90%, COc1ccc(NC2CC(=O)N(C)C2=O)cc1 (stereo not drawn) -35.8%, CCOc1ccccc1C1CC(c2ccccc2)Nc2nc(N)nn21 (stereo not drawn) -30.1%, Cc1ccc(NC(=S)NCc2ccccc2Cl)c(C)c1 -39.4%, COc1ccc(C(=O)C2CCCN(Cc3cccn3-c3ccccn3)C2)c(C)c1 (stereo not drawn) -34.5%, O=C(CCl)Nc1ccc(Sc2ccc(NC(=O)CCl)cc2)cc1 -33.1%, CN1CC(c2ccccc2)C2(COc3ccccc3C2=O)C12C(=O)Nc1ccccc12 (stereo not drawn) -39.3%, CCOc1ccc(CCNC(=O)c2cc3c(=O)n(C)c4ccccc4c3n2C)cc1 -46.8%, O=C(O)CCCc1ccccc1 -31.7%, OCCC1CN(Cc2cccc(O)c2)CCN1CCc1ccccc1 (stereo not drawn) -42.3%
